For 18 compounds, growth results are on record in PubChem BioAssay (NCI).

Test systems include T-47D breast; BT-549 breast; MDA-MB-435 melanoma; MCF7 breast; HCT-116 colon; KM12 colon; HCC-2998 colon; SW-620 colon.
Assay in all cases: NCI-60 one-dose screen, 48 h (100 = growth as untreated, 0 = no growth, -100 = all killed)
Holding throughout (details): 10 µM unless noted

Molecules are shown by their SMILES. Compounds without any hit were thinned out: in the full panel of roughly 83,000, 20% have a hit.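 Treatment: one concentration, 48 hours, 96-well format. Scoring: percent growth, with anything below 10 considered active.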 Values without a mark were called inactive. Active and inactive are the calls of the source.

For the compound `CN1CCN(c2ccc(NC(=O)c3cncnc3Nc3ccc(OCc4ccccn4)c(Cl)c3)cc2)CC1`, the growth was 53.7% in the experiment with T-47D breast; 77.9% in the experiment with BT-549 breast; -60.2% (active) in the experiment with MDA-MB-435 melanoma; 26.5% in the experiment with MCF7 breast; -48% (active) in the experiment on HCT-116 colon; 49.3% with KM12 colon.

Take `O=C(O)c1ccc(-n2cc(/C=N/Nc3ccc(F)cc3)c(-c3cc4ccccc4oc3=O)n2)cc1`: the growth in the experiment with T-47D breast is 63.7%; in the experiment with BT-549 breast, 80%; in the experiment with MDA-MB-435 melanoma, 77.5%; in the experiment on MCF7 breast, 66.1%; in the experiment on HCT-116 colon, 56.5%; in the experiment on HCC-2998 colon, 88.3%. The growth with KM12 colon is 77.7%.

With `O=c1c2cc(-c3ccccc3)sc2nc2sc(-c3ccccc3)nn12`, the growth in the experiment on T-47D breast is 99.3%; with BT-549 breast, 118%; with MDA-MB-435 melanoma it was 105%; with MCF7 breast, 97.6%; with HCT-116 colon, 102%; with HCC-2998 colon it was 101%. Moreover, the growth in the experiment on KM12 colon was 101%.

Take `O=S(=O)(Nc1ccc(Cl)cc1)c1ccc(-c2cnc(C3CC3)o2)cc1`: the growth in the experiment on T-47D breast is 22.6%; in the experiment with BT-549 breast, 51.8%; with MDA-MB-435 melanoma, -3.04% (active); in the experiment on MCF7 breast it was 18.7%; in the experiment with HCT-116 colon, 21.2%; with HCC-2998 colon, 40.3%. Further, in the experiment with KM12 colon, the growth was 20.9%.

Turning to `CCC(C)N(c1ccc(Cl)cc1)c1nc(-c2ccc(Br)cc2)cs1` (centres undefined), the growth is 78.7% with T-47D breast; 121% in the experiment on BT-549 breast; 101% in the experiment with MDA-MB-435 melanoma; 95.5% in the experiment on SW-620 colon; 91% in the experiment on HCT-116 colon; 108% in the experiment on HCC-2998 colon. Further, the growth in the experiment with KM12 colon was 91.5%.

For the compound `COc1cc(-c2cc(-c3ccc(N(C)C)cc3)nc(N3CCC(O)CC3)c2C#N)cc(OC)c1OC`, the growth was 8.21% (active) in the experiment on T-47D breast; 30.6% with BT-549 breast; -18.5% (active) with MDA-MB-435 melanoma; 0.557% (active) in the experiment on MCF7 breast; -38.9% (active) in the experiment with HCT-116 colon; -0.387% (active) in the experiment with KM12 colon.

Turning to `Cc1ccc(S(=O)(=O)N2CCCC2CO)cc1` (centres undefined), the growth in the experiment on BT-549 breast is 86.6%; in the experiment on MDA-MB-435 melanoma, 111%; with SW-620 colon, 96.8%; in the experiment on MCF7 breast, 91.3%; in the experiment with HCT-116 colon, 96.8%; in the experiment on KM12 colon, 104%.

In the case of `Oc1c(Cl)cc(Cl)c2ccc(Cn3cc(-c4cc(F)cc(F)c4)nn3)nc12`, the growth with BT-549 breast was 70.9%; in the experiment on MDA-MB-435 melanoma, 60.8%; in the experiment on SW-620 colon, 4.81% (active); with MCF7 breast, 34.4%; in the experiment on HCT-116 colon, 5.12% (active); in the experiment with HCC-2998 colon it was 103%. The growth in the experiment on KM12 colon was 102%.

As for `COc1ccc(C(=S)N2CCN(c3ccccc3Cl)CC2)cc1OC`, the growth was 90.6% in the experiment on BT-549 breast; 91.7% with MDA-MB-435 melanoma; 106% in the experiment with SW-620 colon; 106% with MCF7 breast; 87.1% with HCT-116 colon; 123% in the experiment on KM12 colon.

`N#Cc1cnc(NCCc2ccncc2)nc1-n1cnc2ccccc21`: the growth in the experiment with BT-549 breast is 48.5%; with MDA-MB-435 melanoma, 69%; with SW-620 colon, 58.8%; in the experiment with MCF7 breast, 64.4%; with HCT-116 colon, 24.8%; in the experiment on HCC-2998 colon, 58.5%. Besides, in the experiment on KM12 colon, the growth was 25.9%.

As for `CCN1CCN(Cc2cn(CC(=O)Nc3ccc4c(ccn4Cc4ccccc4)c3)nn2)CC1`, the growth is 96.1% with BT-549 breast; 97.7% in the experiment with MDA-MB-435 melanoma; 99.3% with SW-620 colon; 99.5% in the experiment with MCF7 breast; 99.2% with HCT-116 colon; 110% in the experiment on HCC-2998 colon. Besides, the growth in the experiment on KM12 colon was 101%.

On to `Cc1ccc(-c2nc3nc(-c4ccc(F)cc4)nc(N4CCNCC4)c3o2)cc1`, for which the growth with BT-549 breast was 99.5%; with MDA-MB-435 melanoma it was 66%; in the experiment on SW-620 colon it was -79.3% (active); in the experiment on MCF7 breast, -74.2% (active); in the experiment with HCT-116 colon, -92.1% (active); in the experiment with HCC-2998 colon, 19.4%. Besides, the growth with KM12 colon was -83.7% (active).

As to `O=C1/C(=C/c2ccc(Cl)cc2)COc2ccc(O)c(O)c21`, the growth in the experiment with BT-549 breast was 5.45% (active); in the experiment on MDA-MB-435 melanoma it was 1.56% (active); in the experiment on SW-620 colon it was -9.64% (active); in the experiment on MCF7 breast it was 9.76% (active); with HCT-116 colon, 0.395% (active); in the experiment with HCC-2998 colon, 5.98% (active). In addition, in the experiment with KM12 colon, the growth was -2.9% (active).

For the compound `O=C(O)c1[nH]c(=O)[nH]c(=O)c1[N+](=O)[O-]`, the growth is 107% with BT-549 breast; 106% with MDA-MB-435 melanoma; 109% with SW-620 colon; 98.8% in the experiment on MCF7 breast; 100% in the experiment on HCT-116 colon; 99.2% in the experiment on HCC-2998 colon. Moreover, the growth in the experiment on KM12 colon is 115%.

`N=C(N)c1ccc(-c2ccc(-c3cc(Cl)cc(Cl)c3)o2)o1`: the growth was 88.8% in the experiment on BT-549 breast; -92.8% (active) in the experiment on MDA-MB-435 melanoma; -87.4% (active) in the experiment with SW-620 colon; -77.6% (active) in the experiment with MCF7 breast; -69.4% (active) in the experiment on HCT-116 colon; -77.8% (active) with HCC-2998 colon. Further, the growth in the experiment with KM12 colon is -78.9% (active).

Regarding `COc1cc2c(c(OC)c1OC)C(=O)CC(c1cccc(NC(=O)c3ccc(Br)cc3)c1)O2` (centres undefined), the growth was 15.7% in the experiment with BT-549 breast; -18.3% (active) in the experiment with MDA-MB-435 melanoma; 25.4% in the experiment on SW-620 colon; 23.4% in the experiment on MCF7 breast; 23.4% with HCT-116 colon; 31.6% in the experiment with KM12 colon.

Regarding `Nc1c(C(=O)Nc2ccncc2)sc2nc3c(cc12)CCCCCC3`, the growth in the experiment on BT-549 breast is 69.4%; with MDA-MB-435 melanoma, 96%; in the experiment with SW-620 colon, 103%; in the experiment with MCF7 breast, 78.5%; with HCT-116 colon, 65.5%; in the experiment on KM12 colon it was 80.7%.

Consider `Cn1cc(-c2nc(-c3c[nH]c4ccncc34)cs2)c2ccccc21`, for which the growth was 84.4% in the experiment with BT-549 breast; -89.9% (active) with MDA-MB-435 melanoma; -47% (active) with SW-620 colon; 4.55% (active) in the experiment with MCF7 breast; -63.4% (active) in the experiment with HCT-116 colon; 18.7% in the experiment with KM12 colon.
